Assay outcomes: PubChem BioAssay, several laboratories
MIN6 prolif: inducers of beta-cell replication in MIN6 cells | MIN6 cells proliferation, ATPlite luminescence, 48 h; cells starved in 0.2% serum; 100% = growth in 10% serum | proliferation, % at 10 µM | 0.29% of 330,000 active;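 active means compounds whose signal lies at least 3.5 SD above the mean of all wells on their plate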
PfM18AAP inh-1: PfM18AAP enzyme inhibition. inhibition, % at 7.35 µM. 1.2% of 290,000 active. AID 1822. recombinant PfM18AAP, H-Glu-NHMec fluorogenic cleavage;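 active means inhibition above the campaign mean inhibition over all tested compounds plus 3 SD, cut at about 28% in these data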
ALR H2O2 inh: inhibitors of human sulfhydryl oxidase ALR; AID 485317; purified ALR, DTT oxidation, H2O2 HRP-luminol luminescence; 3.8% of 290,000 active; inhibition, % (concentration not given with the values); P55789;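 active means mean replicate inhibition above about 79%, with every replicate also reaching it, limit read from the data; inconclusive means only one of the two criteria met; inactive means mean below limit and not every replicate reaching it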
Target sequence (P55789 whole entry, looked up): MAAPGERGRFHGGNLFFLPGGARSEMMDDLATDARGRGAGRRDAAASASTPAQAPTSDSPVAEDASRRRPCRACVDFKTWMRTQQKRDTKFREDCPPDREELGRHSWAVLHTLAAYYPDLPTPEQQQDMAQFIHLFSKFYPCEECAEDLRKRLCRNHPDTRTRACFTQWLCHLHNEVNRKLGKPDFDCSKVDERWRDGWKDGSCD
JMJD2C inh: blocks human GASC-1 demethylase activity | GST-JMJD2C(1-420) H3K9me3 demethylation, DELFIA europium | inhibition, % at 2.35 µM | 0.069% of 330,000 active;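 active means more than half of a compound's replicate wells show inhibition beyond 50%, single wells judged on their own value; inconclusive means some, but no more than half, of replicates pass 50% inhibition; inactive means no replicate passes 50% inhibition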;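 further: signal counts dimethyl H3K9 product captured on neutravidin plate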
Exocytosis inh: blocks lytic granule exocytosis | 0.66% of 360,000 active | AID 651702 | TALL-104 LAMP-1 surface exposure, flow cytometry; cells stimulated with thapsigargin and PMA | inhibition, % at 10 µM;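 active means inhibition above about 55%, limit read from the data; inconclusive means no clear call, values can overlap the other calls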
SMARCA2 act: activators of SMARCA2 function | activation, % at 9.1 µM | MG213 cells, MMTV-luciferase reporter, dexamethasone, overnight | 1% of 370,000 active | AID 652017; in the data active means activation above about 7.8%
PfM18AAP inh-2: PfM18AAP inhibition, confirmation. shares compounds with PfM18AAP inh-1. recombinant PfM18AAP, H-Glu-NHMec fluorogenic cleavage. inhibition, % at 7.35 µM. 28% of 2,400 active. AID 2170;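 active means mean inhibition over replicate wells above the hit cutoff set for the earlier primary screen, cut at about 29% in these data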
CTSL1 confirm: Cathepsin L (human) inhibition, confirmation | inhibition, % at 5.96 µM | 2,400 tested, under 10 active | purified cathepsin L1, Z-Leu-Arg-MCA fluorescence | shares compounds with PfM18AAP inh-1 | AID 2178;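 active means average inhibition across replicates above the hit cutoff set in the earlier primary screen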
Target sequence (P07711 whole entry, looked up): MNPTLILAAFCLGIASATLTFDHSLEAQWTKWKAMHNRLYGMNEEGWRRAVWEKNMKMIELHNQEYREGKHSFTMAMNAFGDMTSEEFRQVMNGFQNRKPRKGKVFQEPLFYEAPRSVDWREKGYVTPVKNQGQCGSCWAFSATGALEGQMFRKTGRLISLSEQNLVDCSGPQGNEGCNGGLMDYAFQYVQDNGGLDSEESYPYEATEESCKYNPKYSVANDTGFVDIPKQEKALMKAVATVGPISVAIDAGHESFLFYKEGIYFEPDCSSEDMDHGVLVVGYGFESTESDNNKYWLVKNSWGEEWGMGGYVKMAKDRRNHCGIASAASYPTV
Numbers stand for hits; i = inactive; ? = inconclusive; nt = no result given. Sampled rows, rich in hits. Any-hit rate of the full collection: about 5.4%.

SMILES	MIN6 prolif	PfM18AAP inh-1	ALR H2O2 inh	JMJD2C inh	Exocytosis inh	SMARCA2 act	PfM18AAP inh-2	CTSL1 confirm
CC1(C)OC(=O)C(=CNc2cccc(O)c2)C(=O)O1	i	i	i	i	i	i	nt	nt
COc1cccc(NC(=O)n2ccc3ccc(-c4ccc5cc[nH]c5c4)cc32)c1	nt	nt	nt	nt	nt	i	nt	nt
CCCCn1c(SCC(=O)c2ccc(O)c(O)c2)nc2ccsc2c1=O	i	37.4	nt	i	i	nt	i	i
O=C(c1ccccc1)c1c[nH]c(C(=O)NNc2cccc(Cl)n2)c1	i	52	i	i	i	i	31	i
Cc1ccc2nc(CN(C)C(=O)[C@H](CCc3ccccc3)NC(=O)[C@H]3O[C@@H](n4cnc5c(N)ncnc54)[C@H](O)[C@@H]3O)[nH]c2c1	nt	nt	nt	nt	nt	i	nt	nt
CC(=O)Nc1cccc(NC(=O)c2ccc3[nH]c(C)c(C)c3c2)c1	i	i	i	i	i	i	nt	nt
CCOc1ccc(NC(=S)c2ccc3ccccc3n2)cc1	i	41	i	i	i	i	i	i
CCOC(=O)/C(=C\c1ccccc1)C(=O)c1cc(C(C)=O)c(Nc2ccccc2)s1	i	i	i	i	i	i	nt	nt
COCCNC(=O)CCSc1nc(-c2ccc(OC)cc2)cc(C(F)(F)F)n1	i	i	i	i	i	i	nt	nt
Oc1cccc(/C=N/N2CCCCC2)c1O	i	44.7	99.0	i	i	i	i	i
Cc1cc(=O)[nH]c(SCC(=O)NNC(=O)Cc2ccccc2)n1	i	36	i	i	i	i	i	i
O=C(CSc1ccccn1)N1CCN(c2ccc(Cl)cc2)CC1	i	32.7	i	i	i	i	i	i
Cc1ccc(NC(=O)Nn2cnnc2)cc1	i	45	i	i	i	i	37	i
O=C(CC[C@H]1O[C@@H](n2ccc(=O)[nH]c2=O)[C@H](O)[C@@H]1O)N[C@@H](Cc1ccccc1)C(=O)NCC1CCCCC1	nt	nt	nt	nt	i	i	nt	nt
COC(=O)c1cc(-c2ccccc2OC)c(=O)n2c1CCC2	nt	nt	nt	nt	nt	i	nt	nt
CN(C)/C=C(\C#N)C(=O)N/N=C/c1ccc(Cl)cc1	i	i	i	i	i	i	nt	nt
O=S1(=O)c2ccc(N3CCCC3)cc2Oc2ccccc2CN1Cc1cn(Cc2ccc(Cl)cc2)nn1	nt	nt	nt	nt	nt	i	nt	nt
O=S1(=O)c2ccc(N3CC[C@@H](O)C3)cc2O[C@@H]2CCN1C2	nt	nt	nt	nt	nt	i	nt	nt
COc1ccc(O)c(/C=N/N2CCOCC2)c1	i	i	i	i	i	i	nt	nt
Cc1ccc2c(c1)-c1cc(C)nn1C(c1sccc1C)N2 (configuration not stated)	i	i	i	i	i	i	nt	nt
O=C(O)CCCC(=O)Nc1ccccc1SCCS(=O)(=O)c1ccc(Cl)cc1	nt	35.1	i	i	i	i	i	i
COc1ccc(-n2c(SCC(=O)Nc3cccc4ccccc34)nnc2-c2ccco2)cc1	nt	nt	nt	nt	nt	i	nt	nt
CN(Cc1ccccc1)C(=O)OCc1cn(Cc2cc(F)cc(F)c2)nn1	nt	nt	nt	nt	nt	i	nt	nt
FC(F)(F)c1ccccc1NC(=S)NN=C1CCCCCC1	i	39	i	i	nt	i	i	i
N#CCC[C@H]1CC[C@]2(CCCN(C(=O)c3ccco3)C2)O1	nt	nt	nt	nt	nt	i	nt	nt
SMILES	MIN6 prolif	PfM18AAP inh-1	ALR H2O2 inh	JMJD2C inh	Exocytosis inh	SMARCA2 act	PfM18AAP inh-2	CTSL1 confirm
Cc1cc(NC(=O)c2ccc(NS(=O)(=O)c3ccccc3F)cc2)no1	nt	nt	nt	nt	nt	i	nt	nt
CN1CCc2cccc3c2C1Cc1ccc(O)c(O)c1-3 (configuration not stated)	i	74.8	98.1	i	i	i	73.7	i
O=C(Nc1ccc(Cl)c(Cl)c1)C1CCN(c2ncccn2)CC1	nt	nt	nt	nt	nt	i	nt	nt
O=C1/C(=C/c2cccnc2)SC(=S)N1Nc1ccccc1	i	37	92	i	i	i	i	i
CCCNC(=O)C(=O)N/N=C/c1cccs1	i	i	i	i	i	i	nt	nt
Cc1cc(O)c(N)c(C)c1Cl	i	50	i	i	i	i	68	i
Cc1ccc(NC(=S)c2ccc3ccccc3n2)c(C)c1	i	42	i	i	i	i	i	i
COc1ccc(Cl)cc1CC1(C)C(=O)Nc2ccc(S(=O)(=O)NC3CCCCC3)cc21 (configuration not stated)	nt	nt	nt	nt	i	i	nt	nt
CCOC(=O)C1(Cc2cccc(OC)c2)CCN(Cc2ccc3c(c2)OCCO3)CC1	i	i	i	i	i	i	nt	nt
O=C(O)c1ccc2c(c1)C(=O)/C(=C/c1ccccc1)C2=O	i	i	i	i	i	i	nt	nt
CC(C)=CCc1c(O)ccc2c1OC(c1ccc(O)c(O)c1)CC2=O (configuration not stated)	i	61.9	?	i	i	i	54.7	i
CCOC(=O)C1(Cc2ccccc2)CCN(Cc2ccnc3ccccc23)CC1	nt	nt	nt	nt	nt	i	nt	nt
CC(C)(C)c1ccc(NNC(=O)C2CCC2)cc1	i	40	i	i	i	i	i	i
O=C(Cc1ccc2c(c1)OCCO2)c1c(O)cc(O)cc1O	i	38.7	i	i	i	i	i	i
Cc1ccc(/C=N/Nc2cn[nH]c(=O)n2)o1	i	48	i	i	i	i	i	i
Cc1cccc(NC(=O)NNC(=O)c2cc3occc3[nH]2)c1C	i	46.1	i	i	i	i	i	i
O=P(Cc1ccccc1)(c1ccccc1)c1ccccc1	i	i	i	i	i	i	nt	nt
CC(=O)Nc1nonc1NC(=O)CSc1ncn[nH]1	i	48	i	i	i	i	40	i
COc1ccc(-n2c(SCC#N)nc3c(sc(=S)n3-c3ccccc3)c2=O)c(OC)c1	i	35	nt	i	i	i	i	i
COC(=O)[C@]12C[C@H](CC(=O)NCC3CCCCC3)C(=O)N(CCC3=CCCCC3)C1=C[C@H](C(C)(C)C)O[C@@H]2C	nt	nt	nt	nt	nt	i	nt	nt
CC(C)CCNC(=O)[C@@H](Cc1ccccc1)NC(=O)[C@H]1O[C@@H](n2ccc(=O)[nH]c2=O)[C@H](O)[C@@H]1O	nt	nt	nt	nt	nt	i	nt	nt
Cc1nn(-c2ccccc2)c2c1C(c1ccc([N+](=O)[O-])cc1)C(C#N)=C(N)O2 (configuration not stated)	i	i	i	i	i	i	i	i
COc1ccc(-c2c(C)nc3c(-c4ccccn4)cnn3c2N)cc1	nt	38	i	i	i	i	i	i
